This passage reports relative growth results from the supplement of paper PMC12067926.

Compound in the assay: O=C(Oc1ccccc1)n1c(C(F)(F)F)nc2cc(Cl)c(Cl)cc21
Put plainly: relative growth (AUC of 72 h growth curve relative to DMSO control, dAUC) (ratio); higher = more growth (less inhibition), active = hit call of the paper. As to conditions: 20 µM;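 active = growth AUC significantly below the DMSO wells by Dunnett test; inactive = the rest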. The protocol:
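Environmental bacterial isolates (Iceland stream sediment and Silwood Park soil) and whole stream-sediment communities were grown in LB from a 1:100 dilution with each pesticide at 20 µM (1% DMSO). A600 was read hourly for 72 h and the area under a spline-fitted growth curve (AUC) was computed. dAUC is the mean AUC of 3 biological replicates divided by the mean AUC of the DMSO controls. Significance was tested by Dunnett's test against the DMSO control.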
As to Aeromonas 1 (Aeromonas sp. AE235), the relative growth was 0.32 (active).

Regarding Community 7, the relative growth is 1.01 (inactive).

As to “Paenibacillus 1 (Paenibacillus castaneae)”, the relative growth is 0.00512 (active).

As to Neobacillus 1 (Neobacillus soli), the relative growth was 0.826 (inactive).

Take Aeromonas 3 (Aeromonas popoffii): the relative growth is 0.337 (active).

For Community 9, the relative growth was 0.363 (active).

With Community 4, the relative growth was 0.809 (inactive).

Arthrobacter 1 (Arthrobacter humicola): the relative growth is 0.211 (active).

Turning to Sphingomonas 2 (Sphingomonas sp.), the relative growth is 0.0208 (active).

As to Aeromonas 2 (Aeromonas sobria), the relative growth is 0.0369 (active).

Consider “Flavobacterium 1 (Flavobacterium glaciei)”, for which the relative growth is 0.0789 (active).

With Hymenobacter 1 (Hymenobacter glaciei), the relative growth is 0.165 (active).

Take Pseudomonas 1 (Pseudomonas baetica): the relative growth was 0.741 (inactive).

Community 10: the relative growth was 0.772 (inactive).

Consider Bacillus 1 (Bacillus foraminis), for which the relative growth was 0.747 (inactive).

In the case of Arthrobacter 2 (Arthrobacter humicola), the relative growth was 0.00975 (active).

With Community 6, the relative growth is 0.563 (active).

Turning to Rhizobium 1 (Rhizobium herbae), the relative growth was 0.0292 (active).

Regarding Community 8, the relative growth is 0.787 (inactive).

“Microbacterium 1 (Microbacterium arborescens)”: the relative growth was 0.785 (active).

As to “Prolinoborus 1 (Prolinoborus fasciculus)”, the relative growth was 0.283 (active).

As to Pseudomonas 6 (Pseudomonas sp.), the relative growth was 0.777 (inactive).

For the target “Pseudomonas 2 (Pseudomonas vancouverensis)”, the relative growth is 0.735 (active).

Pseudomonas 3 (Pseudomonas mandelii): the relative growth was 0.765 (active).

For the target Pseudomonas 5 (Pseudomonas baetica), the relative growth is 0.765 (active).

With Arthrobacter 3 (Arthrobacter sp.), the relative growth was 0.0715 (active).

In the case of “Carnobacterium 1 (Carnobacterium gallinarum)”, the relative growth was 0.0839 (active).

As to Oryzobacter 1 (Oryzobacter terrae), the relative growth is 0.00822 (active).

Consider “Flavobacterium 2 (Flavobacterium succinicans)”, for which the relative growth is 0.0416 (active).

Turning to Serratia 1 (Serratia sp. 2015-2462-01), the relative growth is 0.366 (active).

As for Pseudomonas 4 (Pseudomonas peli), the relative growth was 0.336 (active).

Regarding Argrobacterium 1 (Agrobacterium sp.), the relative growth is 0.752 (active).
